Nine compounds from PubChem BioAssay (NCATS) can be followed below.

Assay [1] in a line: AP1 Signaling Pathway (AID 357; active means well fitted curve in either direction with a large enough effect, not every such curve was filed as active;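 further: ME-180 reporter cells stimulated with EGF at its EC50 level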). Summed up:
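Cells are seeded overnight, exposed to compound titrations and an EC50 level of EGF for 5 hours at 37 °C, then loaded with CCF4 dye for 2.5 hours. Beta-lactamase activity under the AP-1 element is read as a blue/green ratio.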

For assay [2], the target named is Glucocorticoid receptor (Homo sapiens) (UniProt P04150). The assay is described as follows: GR-GFP Redistribution (AID 450;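 active means compounds whose dose series gives a full or clear partial fitted curve of increased nuclear translocation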; further: potency means the concentration at half of the fitted maximal effect). As to conditions: U2OS GR-GFP nuclear translocation, laser cytometry, 2 h.
Assay [3] has the same target. The assay is described as follows: GR-EFC Redistribution (AID 451; calls by dose curve; further: potency means the concentration at half of the fitted maximal effect). The conditions noted are these: CHO-K1 GR-EFC translocation, beta-gal luminescence, 2 h. Summed up: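 Translocation of GR-ED fusion to nuclear EA restores b-gal, read by luminescence after 1 h room-temperature detection. Engineered CHO-K1 biosensor cells, 1,000/well, exposed 2 h at 37 C to titrations up to 46 uM final.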

Assay [4] addresses 3',5'-cyclic-AMP phosphodiesterase 4B (Homo sapiens) (UniProt Q07343). Description: qHTS Assay for Inhibitors of PDE-IV (AID 607; active means well fitted activation curve with a large enough effect in the main read-out, with a control signal flat, not every such curve was filed as active). In a few lines: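 The readout is membrane depolarisation from a cAMP-sensing CNG channel, detected with a potential dye at ex 535/em 590. Cells were HEK293-derived (endogenous PDE-IV) at 1000 cells/well, titrated up to 22.9 uM final.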
In assay [5] the target is Guanine nucleotide-binding protein G(i) subunit alpha-1 (Homo sapiens) (UniProt P63096). Description: qHTS Assay for Inhibitors of RGS12 GoLoco Motif Activity (Green Fluorophore) (AID 879).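 Further: negative values mean loss of peptide binding seen as reduced polarization.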 In a few lines:
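Fluorescence polarization assay: 50 nM Gαi1 with 10 nM FITC-labeled RGS12 GoLoco peptide in 10 mM Tris pH 7.5, 150 mM NaCl, 0.1 mM GDP, 0.05% NP40, 10 min at room temperature with compound.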
(In general: Quantitative high-throughput screening tests each substance at several concentrations.)

Assay [6] concerns the target Pyruvate kinase (Leishmania mexicana) (UniProt Q27686). The assay is described as follows: qHTS Validation Assay for Inhibitors of Leishmania Mexicana Pyruvate Kinase (AID 945). Summed up:
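LmPYK E451W 0.2 nM; 0.5 mM PEP, 0.1 mM ADP, 7 mM MgCl2, 50 mM KCl, imidazole pH 7.2, 0.01% Tween 20, 0.05% BSA; 1 h RT; PKLight luminescence; DMSO-normalized.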

The target in assay [7] is Pyruvate kinase PKM (Homo sapiens) (UniProt P14618). The assay is described as follows: qHTS Assay for Activators of Human Muscle Pyruvate Kinase (AID 954; active means well fitted curve in the direction sought with a large enough effect, not every such curve was filed as active). In a few lines:
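Reaction: 0.1 nM purified PKM2 with 0.5 mM phosphoenolpyruvate and 0.1 mM ADP, room temperature, 1 h. Readout: luciferase-based ATP luminescence after stop reagent. Activators judged against a 0.3 nM enzyme column.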

Assay [8] addresses Alpha-galactosidase A (Homo sapiens) (UniProt P06280). The assay is described as follows: Counterscreen for Glucocerebrosidase Inhibitors: qHTS Assay for Human alpha-Galactosidase at pH 4.5 (AID 992). In a few lines:
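Concentration-response curves (0.7 nM to 77 uM final) were modeled with the Hill equation to give AC50. Reactions: 2 nM enzyme, 80 uM fluorogenic alpha-galactoside, pH 4.5 citric acid buffer, 20 min, room temperature.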

For assay [9], the target named is alpha-glucosidase (Oryza sativa, rice) (UniProt Q653V4). Description: Counterscreen for Glucocerebrosidase Inhibitors: qHTS Assay for Rice alpha-Glucosidase at pH 5.0 (AID 997). Summed up:
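Rice alpha-glucosidase (4 nM final) with 400 uM 4-methylumbelliferyl-alpha-D-glucopyranoside in citrate buffer pH 5.0, 20 min at room temperature, stopped at pH 10; fluorescence 365/440 nm, compounds 0.7 nM–77 uM, AC50 from Hill fits.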

Assay [10] addresses Alpha-galactosidase (Coffea arabica) (UniProt Q42656). The assay is described as follows: Counterscreen for Glucocerebrosidase Inhibitors: qHTS Assay for Coffee Bean alpha-Galactosidase at pH 5.9 (AID 998). Summed up:
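Compounds were titrated from 0.7 nM to 77 uM against green coffee bean alpha-galactosidase (2 nM) using 80 uM fluorogenic 4-methylumbelliferyl substrate. After 20 min at room temperature, reactions were stopped at pH 10 and read by fluorescence.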
On the technique in general: The purpose of a counterscreen is to sort out artefacts and off-target activity.

Assay [11] concerns Zika virus NS2B-NS3 protease. Description: Primary screen GU AMC qHTS for Zika virus inhibitors (AID 1347154). Further: nearly all actives have a fitted effect of over 70% in size. Summed up:
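Fluorogenic AMC-substrate cleavage by noncovalent NS2B-NS3 protease complex (25 nM, pH 8.0 Tris buffer with Tween 20) followed for 15 minutes at room temperature (~20% conversion). Percent inhibition from ex340/em450 signal change, fitted by 4-parameter Hill equation.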

A short description of assay [12]: Primary qHTS for small molecule stabilizers of the endoplasmic reticulum resident proteome: Secreted ER Calcium Modulated Protein (SERCaMP) assay (AID 1508630). In a few lines: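 GLuc-SERCaMP-expressing SH-SY5Y cells, pretreated 16 h with compound, are challenged with thapsigargin to empty ER calcium stores; after 4 h, coelenterazine is added directly to the medium and luminescence is imaged.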

Assay [13] concerns the target Cytochrome P450 1A2 (Homo sapiens) (UniProt P05177). Description: p450-cyp1a2 (AID 410; calls by dose curve; further: potency means the concentration at half of the fitted maximal effect). Summed up:
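Luminescent readout of luciferin formed from Luciferin-ME by human CYP1A2; data normalized against complete inhibition by 57 uM furafylline. Enzyme 20nM, substrate 100uM at Km, 100mM KPO4 buffer, 60 min reaction at room temperature.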

For assay [14], the target named is Ubiquitin carboxyl-terminal hydrolase 1 (Homo sapiens) (UniProt O94782). The assay is described as follows: Inhibitors of USP1/UAF1: Pilot qHTS (AID 504865).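 Further: rhodamine fluorescence freed from ubiquitin-rhodamine substrate followed over time; top concentration of the series differs between compounds; nearly all actives have a fitted effect of over 35% in size.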 In a few lines:
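In 50mM HEPES pH 7.8 containing 0.5mM EDTA, 1mM TCEP, 0.1 mg/ml BSA and 0.01% Tween-20, 1nM USP1/UAF1 is exposed to compound for 15 min, then Ub-Rho (150nM final) is added and fluorescence is read over time.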

Assay [15] addresses DNA dC->dU-editing enzyme APOBEC-3G (Homo sapiens) (UniProt Q9HC16). Description: qHTS for inhibitors of Vif-A3G interactions: Validation (AID 588379). In a few lines:
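HeLa cells stably expressing Vif and A3G-eYFP, 700 cells/well, incubated overnight at 37 deg C, then exposed to compound overnight at 37 deg C. Inhibition of Vif-mediated degradation read as increased yellow fluorescence (Ex 488/Em 500-530) by laser-scanning cytometry.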

Assay [16] in a line: Stat Signaling Pathway (AID 446; active means well fitted curve in either direction with a large enough effect, not every such curve was filed as active;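 further: ME-180 cervical cancer cells given 40 pM IL-6 alongside compound; SIE-controlled beta-lactamase reporter measured as 460/530 nm FRET emission ratio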). Summed up: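 Screening format detects activators and inhibitors alike: ME-180 SIE-bla cells stimulated at 40 pM IL-6 for 5 hrs with compound, then dual-emission beta-lactamase read at 405 nm excitation.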
Assay [17] deals with Cytochrome P450 3A4 (Homo sapiens) (UniProt P08684). The assay is described as follows: qHTS Assay for Activators of Cytochrome P450 3A4 (AID 885). Further: nearly all actives have a fitted effect of over 65% in size. Summed up: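 Steps: enzyme/substrate mix dispensed; compound added, 10 min RT; NADPH regeneration solution added, 60 min RT; luciferin detection buffer stops reaction; 20 min later luminescence measured.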
For assay [18], the target named is Cytochrome P450 2D6 (Homo sapiens) (UniProt P10635). Description: qHTS Assay for Inhibitors and Substrates of Cytochrome P450 2D6 (AID 891). Further: nearly all actives have a fitted effect of over 60% in size. Further: potency means the concentration at half of the fitted maximal effect. In a few lines:
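Human CYP2D6 (5 nM) with 30 uM Luciferin-ME EGE (at Km) in 100 mM KPO4, compound preincubated 10 min, then NADPH regeneration system for 60 min at room temperature. Luciferin read by luminescence; normalized to 1.43 uM quinidine.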

Assay [19] addresses Mitogen-activated protein kinase 10 (Mus musculus) (UniProt Q61831). The assay is described as follows: JNK3 AlphaScreen Assay (AID 530; active means well fitted curve in either direction with a large enough effect, not every such curve was filed as active;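 further: kinase came from lysate of stimulated human HepG2 cells; signal reports phosphorylation of biotinylated GST-cJun 1-79 at Ser73 with 10 µM ATP; series mostly up to about 57 µM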). Summed up:
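Compound titrations were preincubated 15 minutes at room temperature with substrate, antibody and pre-activated JNK3-containing HepG2 lysate. Reactions were started with 10 uM ATP and stopped with EDTA-containing bead buffer for AlphaScreen detection.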

Molecules are shown by their SMILES. Several values for one entry are separate records, joined by “and”; a condition that tells them apart may be missing. Identical values can stand only once. A number with no mark means an inactive call. Results filed as inconclusive are left out. Activity calls are given as the source filed them. Unless noted, the call rests on the fitted dose curve; in most records, active means well fitted curve in the direction sought with a large enough effect; inconclusive means small, poorly fitted or top-dose-only effect, or another doubt; inactive means no such curve, though single readings can be large; an effect the other way counts as inactive or inconclusive.

Alpha-galactosidase (Coffea arabica), sequence (Q42656 whole entry, looked up): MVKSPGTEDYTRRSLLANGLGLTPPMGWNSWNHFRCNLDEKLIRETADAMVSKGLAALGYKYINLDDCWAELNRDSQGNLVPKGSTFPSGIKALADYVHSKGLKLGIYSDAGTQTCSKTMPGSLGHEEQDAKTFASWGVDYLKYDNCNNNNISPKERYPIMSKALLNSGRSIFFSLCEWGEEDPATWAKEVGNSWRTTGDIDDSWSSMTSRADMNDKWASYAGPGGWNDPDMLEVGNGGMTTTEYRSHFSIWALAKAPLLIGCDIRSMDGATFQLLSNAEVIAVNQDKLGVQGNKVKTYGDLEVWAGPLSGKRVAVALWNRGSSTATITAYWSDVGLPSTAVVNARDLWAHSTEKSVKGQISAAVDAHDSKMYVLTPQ
3',5'-cyclic-AMP phosphodiesterase 4B (Homo sapiens), sequence (Q07343 whole entry, looked up): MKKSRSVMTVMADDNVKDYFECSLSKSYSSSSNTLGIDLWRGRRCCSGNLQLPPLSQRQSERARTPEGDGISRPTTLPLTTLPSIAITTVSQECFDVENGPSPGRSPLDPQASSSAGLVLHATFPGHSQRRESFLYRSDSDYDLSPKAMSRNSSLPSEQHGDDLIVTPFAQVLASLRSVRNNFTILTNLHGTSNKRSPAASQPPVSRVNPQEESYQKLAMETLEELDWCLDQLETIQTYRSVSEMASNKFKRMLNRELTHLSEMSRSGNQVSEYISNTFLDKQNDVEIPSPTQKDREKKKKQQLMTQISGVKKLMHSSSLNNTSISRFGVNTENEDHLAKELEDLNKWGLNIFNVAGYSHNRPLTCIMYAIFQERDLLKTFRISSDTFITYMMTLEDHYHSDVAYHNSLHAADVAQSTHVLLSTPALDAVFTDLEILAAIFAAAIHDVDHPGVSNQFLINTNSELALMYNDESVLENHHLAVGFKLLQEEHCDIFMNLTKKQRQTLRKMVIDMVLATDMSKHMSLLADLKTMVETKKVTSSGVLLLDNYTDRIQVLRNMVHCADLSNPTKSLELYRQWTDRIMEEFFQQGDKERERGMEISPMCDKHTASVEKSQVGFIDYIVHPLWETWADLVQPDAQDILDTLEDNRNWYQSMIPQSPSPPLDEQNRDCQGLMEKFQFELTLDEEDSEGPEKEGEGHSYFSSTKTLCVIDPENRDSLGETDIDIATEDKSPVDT
DNA dC->dU-editing enzyme APOBEC-3G (Homo sapiens), sequence (Q9HC16 whole entry, looked up): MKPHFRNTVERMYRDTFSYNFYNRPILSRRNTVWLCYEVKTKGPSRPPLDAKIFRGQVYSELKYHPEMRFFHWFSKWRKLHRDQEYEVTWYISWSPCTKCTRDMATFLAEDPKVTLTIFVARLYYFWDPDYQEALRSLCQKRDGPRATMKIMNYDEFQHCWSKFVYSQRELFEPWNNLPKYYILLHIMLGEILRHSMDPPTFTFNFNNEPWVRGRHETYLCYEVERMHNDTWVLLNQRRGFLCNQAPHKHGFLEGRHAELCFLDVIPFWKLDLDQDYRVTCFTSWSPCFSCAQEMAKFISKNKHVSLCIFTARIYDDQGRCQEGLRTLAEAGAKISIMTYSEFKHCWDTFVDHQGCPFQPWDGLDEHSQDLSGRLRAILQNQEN
Ubiquitin carboxyl-terminal hydrolase 1 (Homo sapiens), sequence (O94782 whole entry, looked up): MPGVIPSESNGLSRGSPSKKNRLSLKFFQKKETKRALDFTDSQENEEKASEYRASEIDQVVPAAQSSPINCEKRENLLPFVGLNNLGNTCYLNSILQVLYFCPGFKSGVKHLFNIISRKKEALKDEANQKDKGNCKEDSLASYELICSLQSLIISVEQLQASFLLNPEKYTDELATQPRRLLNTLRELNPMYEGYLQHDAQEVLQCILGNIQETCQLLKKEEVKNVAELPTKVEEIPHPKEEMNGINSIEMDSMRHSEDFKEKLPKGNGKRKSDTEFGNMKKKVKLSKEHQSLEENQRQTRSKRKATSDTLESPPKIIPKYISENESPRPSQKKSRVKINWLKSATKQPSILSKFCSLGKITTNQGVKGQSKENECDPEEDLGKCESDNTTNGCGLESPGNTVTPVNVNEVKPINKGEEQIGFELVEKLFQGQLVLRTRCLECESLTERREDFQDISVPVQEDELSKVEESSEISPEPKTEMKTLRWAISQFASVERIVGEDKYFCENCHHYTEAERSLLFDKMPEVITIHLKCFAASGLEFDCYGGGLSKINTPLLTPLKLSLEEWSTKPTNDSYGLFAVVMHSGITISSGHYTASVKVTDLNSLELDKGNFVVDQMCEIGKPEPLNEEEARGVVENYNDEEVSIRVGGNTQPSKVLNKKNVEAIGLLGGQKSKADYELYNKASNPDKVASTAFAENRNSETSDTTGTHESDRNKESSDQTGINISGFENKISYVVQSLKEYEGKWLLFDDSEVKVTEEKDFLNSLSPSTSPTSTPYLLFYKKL
Pyruvate kinase (Leishmania mexicana), sequence (Q27686 2-499 E452W): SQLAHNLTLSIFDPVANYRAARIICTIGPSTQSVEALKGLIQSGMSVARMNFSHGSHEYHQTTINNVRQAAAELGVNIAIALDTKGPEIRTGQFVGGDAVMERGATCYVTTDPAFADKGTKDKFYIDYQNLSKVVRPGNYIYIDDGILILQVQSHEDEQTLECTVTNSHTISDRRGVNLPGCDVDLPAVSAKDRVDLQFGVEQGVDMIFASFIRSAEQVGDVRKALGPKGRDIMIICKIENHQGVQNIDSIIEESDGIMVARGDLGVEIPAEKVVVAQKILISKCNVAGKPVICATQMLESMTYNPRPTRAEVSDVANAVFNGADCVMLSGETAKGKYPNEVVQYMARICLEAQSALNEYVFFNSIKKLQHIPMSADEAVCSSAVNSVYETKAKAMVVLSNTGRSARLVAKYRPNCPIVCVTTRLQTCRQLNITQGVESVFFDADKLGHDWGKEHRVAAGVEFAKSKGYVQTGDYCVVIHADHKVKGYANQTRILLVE
Alpha-galactosidase A (Homo sapiens), sequence (P06280 whole entry, looked up): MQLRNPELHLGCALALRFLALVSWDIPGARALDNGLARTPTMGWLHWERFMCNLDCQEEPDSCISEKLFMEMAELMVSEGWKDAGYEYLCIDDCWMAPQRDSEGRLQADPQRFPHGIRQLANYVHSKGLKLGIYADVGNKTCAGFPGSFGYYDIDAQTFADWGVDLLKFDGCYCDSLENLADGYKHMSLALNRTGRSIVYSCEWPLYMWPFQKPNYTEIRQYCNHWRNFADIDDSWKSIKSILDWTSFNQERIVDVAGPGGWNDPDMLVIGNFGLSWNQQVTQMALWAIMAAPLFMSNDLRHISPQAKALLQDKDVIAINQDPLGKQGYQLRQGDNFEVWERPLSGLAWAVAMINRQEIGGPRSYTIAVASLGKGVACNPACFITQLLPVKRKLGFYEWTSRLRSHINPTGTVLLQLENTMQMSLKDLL
Glucocorticoid receptor (Homo sapiens), sequence (P04150 whole entry, looked up, the tested form may be a part): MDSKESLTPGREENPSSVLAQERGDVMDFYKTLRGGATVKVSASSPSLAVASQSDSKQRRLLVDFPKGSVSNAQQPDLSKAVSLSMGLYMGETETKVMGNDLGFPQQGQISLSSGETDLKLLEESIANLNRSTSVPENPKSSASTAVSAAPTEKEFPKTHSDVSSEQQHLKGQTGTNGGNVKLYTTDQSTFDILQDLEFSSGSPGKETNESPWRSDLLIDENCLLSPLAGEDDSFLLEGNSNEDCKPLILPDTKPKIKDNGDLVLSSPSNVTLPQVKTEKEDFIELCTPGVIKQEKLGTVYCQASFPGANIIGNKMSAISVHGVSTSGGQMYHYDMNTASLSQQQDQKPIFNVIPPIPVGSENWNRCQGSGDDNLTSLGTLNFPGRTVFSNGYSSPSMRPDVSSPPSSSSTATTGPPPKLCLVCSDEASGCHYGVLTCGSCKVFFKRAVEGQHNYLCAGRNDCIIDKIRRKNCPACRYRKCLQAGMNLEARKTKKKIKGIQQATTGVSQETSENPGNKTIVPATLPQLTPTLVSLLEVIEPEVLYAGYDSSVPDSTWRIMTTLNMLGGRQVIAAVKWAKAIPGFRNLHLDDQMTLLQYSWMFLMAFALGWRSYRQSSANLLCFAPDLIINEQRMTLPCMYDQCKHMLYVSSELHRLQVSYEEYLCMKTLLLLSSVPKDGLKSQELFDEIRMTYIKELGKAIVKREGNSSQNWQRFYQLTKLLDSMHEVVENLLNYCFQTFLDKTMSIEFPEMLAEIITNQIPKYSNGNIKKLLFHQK
Pyruvate kinase PKM (Homo sapiens), sequence (P14618 whole entry, looked up): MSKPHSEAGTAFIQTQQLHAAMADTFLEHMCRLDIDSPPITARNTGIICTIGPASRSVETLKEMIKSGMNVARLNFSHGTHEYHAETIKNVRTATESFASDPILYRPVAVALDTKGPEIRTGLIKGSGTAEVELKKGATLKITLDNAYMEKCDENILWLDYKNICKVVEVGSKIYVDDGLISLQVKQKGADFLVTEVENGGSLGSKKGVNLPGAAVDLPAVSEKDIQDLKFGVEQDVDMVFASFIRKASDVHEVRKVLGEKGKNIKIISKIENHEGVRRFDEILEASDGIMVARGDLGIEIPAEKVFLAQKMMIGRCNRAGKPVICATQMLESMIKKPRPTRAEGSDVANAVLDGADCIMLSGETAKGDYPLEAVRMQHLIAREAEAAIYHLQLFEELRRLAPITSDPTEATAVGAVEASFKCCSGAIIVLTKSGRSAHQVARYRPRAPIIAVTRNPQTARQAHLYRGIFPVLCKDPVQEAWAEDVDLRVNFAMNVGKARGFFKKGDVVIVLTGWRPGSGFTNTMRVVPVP
Cytochrome P450 3A4 (Homo sapiens), sequence (P08684 whole entry, looked up): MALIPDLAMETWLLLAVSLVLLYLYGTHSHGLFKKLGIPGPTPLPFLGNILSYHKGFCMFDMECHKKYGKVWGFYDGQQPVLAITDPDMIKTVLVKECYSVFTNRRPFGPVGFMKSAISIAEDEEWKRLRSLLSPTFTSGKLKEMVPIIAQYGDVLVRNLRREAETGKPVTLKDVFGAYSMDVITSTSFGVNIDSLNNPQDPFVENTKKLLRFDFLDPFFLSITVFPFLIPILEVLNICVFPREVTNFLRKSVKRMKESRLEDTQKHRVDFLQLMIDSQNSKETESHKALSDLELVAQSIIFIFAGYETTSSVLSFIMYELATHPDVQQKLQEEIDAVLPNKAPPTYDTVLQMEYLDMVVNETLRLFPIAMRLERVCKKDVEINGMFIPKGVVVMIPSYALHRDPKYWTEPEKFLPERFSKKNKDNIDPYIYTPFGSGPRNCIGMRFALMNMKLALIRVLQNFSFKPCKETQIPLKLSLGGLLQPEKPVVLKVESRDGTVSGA

For the compound `COc1ccc(CCN)cc1O`, the compound was called inactive in assay [1], in [5], in assay [6], in assay [7], in assay [8] and in [9]. The compound was classed as inactive in assay [10]. The Potency in assay [2] and in assay [3] was more than 46 µM in each case. For the same compound, the Potency result in [4], in [11] and in assay [12] was “inactive” in each case.
As to `CC(=O)O[C@@H]1CN2CCC1CC2`, the Potency result in [13], in assay [4], in [14], in assay [11] and in assay [12] was “inactive” in each case. Moreover, the Potency in [2] and in [3] was more than 46 µM in each case.
In the case of `CN[C@@H]1C[C@H](c2ccc(Cl)c(Cl)c2)c2ccccc21`, the Potency in [2] and in assay [3] was more than 46 µM throughout. The Potency result in [15], in assay [11] and in [12] was “inactive” in each case.
As for `C/C(O)=C(/C#N)C(=O)Nc1cc(Br)ccc1Br`, the call in [1], in assay [16], in [5], in [6], in assay [7] and in assay [8] was inactive. The compound was classed as inactive in assay [9] and in assay [10]. Besides, the Potency in assay [13] was 5.01 µM (active) and 2.51 µM (active); in assay [2] it was more than 46 µM; in assay [3] it was more than 46 µM. Further, the Potency result in assay [4], in assay [17], in assay [18], in [15], in assay [11] and in assay [12] was “inactive” each time.
With `CCOC(OCC)P(=O)(O)CCCN`, the Potency in assay [2] and in assay [3] was more than 46 µM each time. Besides, the outcome in [19] was inactive. For the same compound, the Potency entry in [14], in assay [11] and in [12] was “inactive” each time.
With `c1ccc([C@H]2CNCc3ccccc32)cc1`, the Potency result in assay [13], in assay [17], in assay [14], in assay [11] and in [12] was “inactive” throughout. Moreover, the Potency in [2] was more than 46 µM; in assay [3], more than 46 µM; in assay [18] it was 5.01 µM (active). For the same compound, the result in [19] was inactive.
Consider `CC(C)(c1ccc(OCC2CO2)cc1)c1ccc(OCC2CO2)cc1` (stereo unspecified), for which the Potency entry in [11] and in assay [12] was “inactive” throughout.
As to `C[C@H](N)Cc1c[nH]c2ccc(O)cc12`, the outcome in assay [1], in [16], in assay [19], in [5], in assay [6] and in [7] was inactive. Besides, the compound was called inactive in assay [8], in assay [9] and in assay [10]. In addition, the Potency entry in [13], in assay [4], in [15], in [11] and in assay [12] was “inactive” throughout. The Potency in [2] and in assay [3] was more than 46 µM each time.
For the compound `NC(=NCCc1ccc(I)cc1)SCCCc1cnc[nH]1`, the figures for the Potency in assay [13] and in assay [3] were 15.8 µM (active) and more than 46 µM, respectively. Also, the Potency entry in assay [17], in assay [14], in assay [15], in assay [11] and in assay [12] was “inactive” in each case.
